# PubChem BioAssay (Tox21)
# “And” between values parts separate entries of the source, which are not always exact repeats. Equal entries are not always repeated. Results filed as inconclusive are left out. Entries that show only a call come without a potency. A structure can be active in one record and inactive in another. The source made the active and inactive calls. Unless noted, the call rests on the fitted dose curve; in most records, active means well fitted curve in the direction sought with a large enough effect in the repeat runs; inconclusive means weak or mixed curves; inactive means no such curve, though single readings can be large; an effect the other way counts as inactive or inconclusive.
# Assays:
# [1] = qHTS assay to identify small molecule antagonists of the estrogen receptor alpha (ER-alpha) signaling pathway using the BG1 cell line in the presence of 0.1 nM 17-beta-estradiol - cell viability counter screen (AID 1259241); further: nearly all actives have a fitted effect of over 40% in size
# Method in brief: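 Estradiol-stimulated (0.1 nM) VM7Luc4E2 cells exposed to compounds 22 hr; viability measured by fluorescence of cleaved CellTiter-Fluor substrate after 30 min.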
# [2] = qHTS assay to identify small molecule antagonists of the androgen receptor (AR) signaling pathway using the MDA cell line in the presence of 0.5 nM R1881 - cell viability counter screen (AID 1259242); further: nearly all actives have a fitted effect of over 45% in size
# Method in brief: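 Concentration-response screen of compounds for toxicity in MDA-kb2 reporter cells: 16 hr at 37C with 0.5 nM R1881, endpoint live-cell protease fluorescence measured in the reporter wells.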
# [3] = biological target: Estrogen receptor (Homo sapiens) (UniProt P03372); test: qHTS assay to identify small molecule antagonists of the estrogen receptor alpha (ER-alpha) signaling pathway using the BG1 cell line in the presence of 0.1 nM 17-beta-estradiol (AID 1259244); further: nearly all actives have a fitted effect of over 50% in size; further: potency means the concentration at half of the fitted maximal effect
# Method in brief: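 Compounds were tested against 0.1 nM (final) 17beta-estradiol in VM7Luc4E2 cells, which express full-length ER-alpha and an ERE-luciferase reporter; luminescence was recorded following 22 h exposure.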
# [4] = qHTS assay to identify small molecule HDAC inhibitors (AID 1259364); further: potency means the concentration at half of the fitted maximal effect;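 further: wild-type HCT-116 cells with endogenous class I/II HDAC activity; nearly all actives have a fitted effect of over 45% in size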
# Method in brief: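 Screening used wild-type human colon HCT-116 cells incubated overnight, dosed with compounds for 2 hours, and assayed with a homogeneous luminogenic HDAC I/II reagent for 30 minutes at room temperature.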
# [5] = qHTS assay to identify small molecule HDAC inhibitors - cell viability counter screen (AID 1259365); further: series mostly up to about 92 µM; nearly all actives have a fitted effect of over 50% in size
# Method in brief: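 After overnight seeding at 1,500 cells per well, wild-type HCT-116 cultures took up compounds in DMSO for 2hr at 37 C. Viable cell content came from luminescence with CellTiter-Glo.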
# [6] = qHTS assay to identify small molecule agonists of the sonic hedgehog signaling (Shh) pathway - cell viability counter screen (AID 1259366); further: nearly all actives have a fitted effect of over 50% in size; further: potency means the concentration at half of the fitted maximal effect
# Method in brief: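 Same-well cytotoxicity read. Gli1-Luc reporter 3T3 cells; compounds 24hr, 37C/5% CO2; CellTiter-Fluor fluorescence.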
# [7] = qHTS assay to identify small molecule agonists of the sonic hedgehog signaling (Shh) pathway (AID 1259368; calls by dose curve;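 further: NIH/3T3-derived 3T3Gli1-Luc cells carrying a stable Gli1-driven firefly luciferase reporter; series mostly up to about 92 µM; nearly all actives have a fitted effect of over 15% in size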)
# Method in brief: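 Hedgehog pathway agonism scored by increased firefly luciferase luminescence in 3T3Gli1-Luc cells treated 24 hr at 37 C; detection used a 30 min room-temperature reagent incubation.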
# [8] = qHTS assay to identify small molecule antagonists of the sonic hedgehog signaling (Shh) pathway (AID 1259369; calls by dose curve; further: nearly all actives have a fitted effect of over 45% in size; further: potency means the concentration at half of the fitted maximal effect)
# Method in brief: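 NIH/3T3 stable Gli1-Luc clone, 2,000 cells/well, 4hr settle; cpd + conditioned medium 24hr; Luc reagent 30min RT; luminescence.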
# [9] = biological target: Estrogen receptor beta (Homo sapiens) (UniProt Q92731); test: qHTS assay to identify small molecule agonists of the estrogen receptor beta (ER-beta) signaling pathway (AID 1259377; active means well fitted activation curve with a large enough effect in the signal ratio in the repeat runs, not every such curve was filed as active; the % refers to the signal ratio)
# Method in brief: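 Read-out: beta-lactamase FRET fluorescence. Cell line: ER-beta-UAS-bla HEK293T in 2% charcoal-stripped FBS. Exposure: 16 hr at 37C. Substrate step: 2 h at room temperature.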
# [10] = biological target: Estrogen receptor beta (Homo sapiens) (UniProt Q92731); test: qHTS assay to identify small molecule antagonists of the estrogen receptor beta (ER-beta) signaling pathway (AID 1259378; active means well fitted inhibition curve with a large enough effect in the signal ratio in the repeat runs, not every such curve was filed as active; the % refers to the signal ratio)
# Method in brief: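 ER-beta-UAS-bla HEK293T cells in 2% charcoal-stripped FBS medium treated with compound plus 1nM final 17-beta-estradiol for 16 hr at 37C. Beta-lactamase reporter read by FRET substrate fluorescence after 2 hours at room temperature.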
# [11] = qHTS assay to identify small molecule agonists of the androgen receptor (AR) signaling pathway in the presence of an antagonist - cell viability counter screen (AID 1259379);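 further: MDA-kb2 human breast cancer cells carrying an MMTV luciferase reporter; series mostly up to about 92 µM; nearly all actives have a fitted effect of over 25% in size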
# Method in brief: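 MDA-kb2 viability measured by CellTiter-Fluor fluorescence in the same wells as the luciferase signal; nilutamide 3.0uM final; 15-point compound titration; 16 hr at 37C.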
# [12] = qHTS assay to identify small molecule agonists of the estrogen receptor beta (ER-beta) signaling pathway - cell viability counter screen (AID 1259380); further: nearly all actives have a fitted effect of over 30% in size; further: potency means the concentration at half of the fitted maximal effect
# Method in brief: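 Measured: luminescence from CellTiter-Glo after 30 min at room temperature, added to wells already read for the LiveBLAzer FRET reporter (2 hr substrate); ER-beta-UAS-bla HEK293T cells had 16 hr compound treatment at 37C, 5% CO2.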
# [13] = qHTS assay to identify small molecule antagonists of the estrogen receptor beta (ER-beta) signaling pathway - cell viability counter screen (AID 1259382); further: nearly all actives have a fitted effect of over 55% in size; further: potency means the concentration at half of the fitted maximal effect
# Method in brief: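 Readout: luminescence, CellTiter-Glo, same wells as bla assay. System: ER-beta-UAS-bla GripTite HEK293T, 2% charcoal-stripped FBS. Exposure: compounds plus 1nM 17-beta-estradiol, 16 hr, 37C.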
# [14] = biological target: Estrogen receptor (Homo sapiens) (UniProt P03372); test: qHTS assay to identify small molecule agonists of the estrogen receptor alpha (ER-alpha) signaling pathway in the presence of an antagonist (AID 1259383; calls by dose curve; further: top concentration of the series differs between compounds; nearly all actives have a fitted effect of over 15% in size)
# Method in brief: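 Quantitative HTS confirmation: compounds titrated at 15 concentrations onto estrogen-deprived VM7Luc4E2 cells carrying a four-ERE luciferase construct, with ICI-182,780 present at 10.0nM final. Signal is luminescence after 22hr exposure.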
# [15] = qHTS assay to identify small molecule agonists or antagonists of the thyroid stimulating hormone receptor (TSHR) signaling pathway - wild type cell line counter screen (AID 1259384; calls by dose curve)
# Method in brief: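 Wild-type Hek293 cells, 800/well, 18 h at 37C, then compound with Ro20-1724 for 30 min RT. cAMP by HTRF (cAMP-d2/anti-cAMP cryptate), 1 h RT, fluorescence read. 15 concentrations, triplicates.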
# [16] = biological target: Thyrotropin receptor (Homo sapiens) (UniProt P16473); test: qHTS assay to identify small molecule antagonists of the thyroid stimulating hormone receptor (TSHR) signaling pathway (AID 1259385; calls by dose curve; further: nearly all actives have a fitted effect of over 20% in size)
# Method in brief: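 TSHR-HEK293 cells (800/well) plated 18 h, then compounds with Ro20-1724 and TSH at 1.5 ng/mL final, 30 min at room temperature. cAMP quantified by HTRF (cAMP-d2/anti-cAMP-cryptate, 1 h); 15 concentrations in triplicate.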
# [17] = qHTS assay to identify small molecule antagonists of the sonic hedgehog signaling (Shh) pathway - cell viability counter screen (AID 1259367); further: nearly all actives have a fitted effect of over 55% in size
# Method in brief: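 Tox21 library chemicals were tested on a Gli1-Luc NIH/3T3 clone (2,000 cells/well) stimulated by conditioned medium; viability was quantified as fluorescence from CellTiter-Fluor reagent added at 23 hr.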
# Chain of Thyrotropin receptor (Homo sapiens) (P16473 whole entry, looked up): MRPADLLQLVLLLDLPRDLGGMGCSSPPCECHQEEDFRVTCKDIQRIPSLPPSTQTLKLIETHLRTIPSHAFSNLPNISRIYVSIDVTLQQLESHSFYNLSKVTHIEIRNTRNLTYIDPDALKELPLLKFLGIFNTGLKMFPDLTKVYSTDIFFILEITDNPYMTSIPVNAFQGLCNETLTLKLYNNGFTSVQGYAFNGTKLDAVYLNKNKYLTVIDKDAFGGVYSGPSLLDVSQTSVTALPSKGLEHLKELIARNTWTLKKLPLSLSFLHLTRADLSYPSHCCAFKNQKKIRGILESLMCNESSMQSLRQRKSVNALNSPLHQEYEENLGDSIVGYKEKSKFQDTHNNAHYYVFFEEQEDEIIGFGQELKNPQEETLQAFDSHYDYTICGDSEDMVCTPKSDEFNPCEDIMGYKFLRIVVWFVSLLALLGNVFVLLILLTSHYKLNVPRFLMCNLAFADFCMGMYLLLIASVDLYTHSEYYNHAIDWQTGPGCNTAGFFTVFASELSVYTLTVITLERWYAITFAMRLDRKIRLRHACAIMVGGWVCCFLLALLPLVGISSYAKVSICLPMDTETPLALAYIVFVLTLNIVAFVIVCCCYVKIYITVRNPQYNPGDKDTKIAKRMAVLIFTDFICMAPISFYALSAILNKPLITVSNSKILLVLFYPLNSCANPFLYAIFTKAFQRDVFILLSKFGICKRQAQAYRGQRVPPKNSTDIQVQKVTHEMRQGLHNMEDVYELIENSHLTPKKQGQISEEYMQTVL
# Chain of Estrogen receptor (Homo sapiens) (P03372 whole entry, looked up): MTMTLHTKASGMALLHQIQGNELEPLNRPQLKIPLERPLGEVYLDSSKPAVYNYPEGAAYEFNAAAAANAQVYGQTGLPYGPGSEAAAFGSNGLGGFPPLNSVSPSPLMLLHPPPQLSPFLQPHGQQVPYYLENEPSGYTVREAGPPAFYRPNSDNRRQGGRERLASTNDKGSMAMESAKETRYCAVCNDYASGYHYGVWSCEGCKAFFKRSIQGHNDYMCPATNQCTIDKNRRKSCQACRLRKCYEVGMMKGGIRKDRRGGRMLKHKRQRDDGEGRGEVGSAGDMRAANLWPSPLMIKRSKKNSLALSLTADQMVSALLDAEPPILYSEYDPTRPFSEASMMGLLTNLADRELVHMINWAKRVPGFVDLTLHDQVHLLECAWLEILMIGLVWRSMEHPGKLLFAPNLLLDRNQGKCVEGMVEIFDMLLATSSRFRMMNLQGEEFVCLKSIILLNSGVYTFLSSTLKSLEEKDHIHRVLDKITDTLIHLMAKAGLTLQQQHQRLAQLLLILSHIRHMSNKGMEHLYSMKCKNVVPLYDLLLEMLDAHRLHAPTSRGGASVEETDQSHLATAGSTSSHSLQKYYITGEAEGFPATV
# Chain of Estrogen receptor beta (Homo sapiens) (Q92731 whole entry, looked up): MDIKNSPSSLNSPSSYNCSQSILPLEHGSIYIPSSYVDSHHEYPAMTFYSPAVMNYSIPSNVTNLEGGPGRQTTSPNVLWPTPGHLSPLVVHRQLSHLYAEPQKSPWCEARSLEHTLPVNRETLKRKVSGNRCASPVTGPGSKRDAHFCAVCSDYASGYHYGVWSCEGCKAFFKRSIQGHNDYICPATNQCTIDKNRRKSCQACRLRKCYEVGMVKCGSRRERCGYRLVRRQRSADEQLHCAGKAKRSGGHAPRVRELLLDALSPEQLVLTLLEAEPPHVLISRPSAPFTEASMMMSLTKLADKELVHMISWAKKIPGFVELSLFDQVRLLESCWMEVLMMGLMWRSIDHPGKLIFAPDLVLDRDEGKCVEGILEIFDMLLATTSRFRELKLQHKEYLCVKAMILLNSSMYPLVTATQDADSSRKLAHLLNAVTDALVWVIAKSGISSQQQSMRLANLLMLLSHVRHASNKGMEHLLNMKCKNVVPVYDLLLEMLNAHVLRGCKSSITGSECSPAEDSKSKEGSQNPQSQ
Compound,Potency [1],Potency [2],Potency [3],Potency [4],outcome [5],Potency [6],Potency [7],Potency [8],Potency [9],Potency [10],Potency [11],Potency [12],Potency [13],Potency [14],Potency [15],Potency [16],Potency [17]
CCCCCCCCCCCCCO,inactive,inactive,inactive,inactive,inactive,inactive,inactive,inactive,inactive,inactive,inactive,inactive,inactive,inactive,–,–,–
COC(=O)CC(=O)OC,inactive,inactive,inactive,inactive,inactive,inactive,inactive,inactive,–,inactive,inactive,inactive,inactive,inactive,inactive,inactive,–
ClC/C=C/CCl,inactive,inactive,inactive,inactive,inactive,inactive,inactive,inactive,–,–,inactive,inactive,inactive,inactive,inactive,inactive,inactive
NCCOCCO,inactive,inactive,inactive,inactive,inactive,inactive,inactive,inactive,–,inactive,inactive,inactive,inactive,inactive,–,–,inactive
Cc1ccc(N)c([N+](=O)[O-])c1,inactive,inactive,inactive,inactive,inactive,inactive,inactive,inactive,–,inactive,inactive,inactive,inactive,inactive,inactive,inactive,–
C=CN1CCCC1=O,inactive,inactive,inactive,inactive,inactive,inactive,inactive,inactive,–,–,inactive,inactive,inactive,inactive,–,–,–
Nc1cc([N+](=O)[O-])ccc1C(=O)O,inactive,inactive,inactive,49.5 µM (active) and 27.3 µM (active),inactive,inactive,inactive,inactive,–,inactive,inactive,inactive,inactive,inactive,inactive,inactive,inactive
C1CN(SSN2CCOCC2)CCO1,inactive,inactive,inactive,inactive,inactive,53.9 µM (active) and 48.6 µM (active),inactive,12.1 µM (active) and 24.3 µM (active),–,–,inactive,inactive and 48.6 µM (active),inactive,inactive,–,inactive,–
CC(C)=CCO,inactive,inactive,inactive,inactive,inactive,inactive,inactive,inactive,inactive,inactive,inactive,inactive,inactive,inactive,–,inactive,inactive
Nc1cc(Cl)c(N)c(Cl)c1,inactive,inactive,inactive,inactive,inactive,inactive,inactive,–,–,–,inactive,inactive,inactive,inactive,–,–,–
C=C[Si](OCCOC)(OCCOC)OCCOC,inactive,inactive,inactive,inactive,inactive,inactive,inactive,inactive,–,–,inactive,inactive,inactive,inactive,–,inactive,–
O=C1CCc2ccccc2O1,inactive,inactive,inactive,inactive,inactive,inactive,inactive,inactive,inactive,inactive,inactive,inactive,inactive,inactive,–,inactive,inactive
CC(=O)OC(C)C,inactive,inactive,inactive,inactive,inactive,inactive,inactive,inactive,–,inactive,inactive,inactive,inactive,inactive,inactive,inactive,inactive
Cc1ccc([N+](=O)[O-])c(C)c1,inactive,inactive,6.11 µM (active) and inactive,inactive,inactive,inactive,inactive,inactive,–,–,inactive,6.11 µM (active) and inactive,8.63 µM (active) and inactive,inactive,inactive,inactive,inactive
O=S1(=O)CCCO1,inactive,inactive,inactive,inactive,inactive,inactive,inactive,inactive,–,inactive,inactive,inactive,inactive,inactive,inactive,inactive,inactive
CC(=O)Nc1ccc2c(c1)Cc1cc(NC(C)=O)ccc1-2,inactive,inactive,inactive,inactive,inactive,inactive,inactive,inactive,–,–,inactive,inactive,inactive,inactive,inactive,inactive,–
COC(=O)C(C)Oc1ccc(Oc2ncc(C(F)(F)F)cc2Cl)cc1 (stereo unspecified),inactive,inactive,inactive,inactive,inactive,inactive,inactive,inactive and 30.6 µM (active),–,inactive,inactive,inactive,inactive,inactive,–,inactive,inactive
